Test systems include HCT-15 colon; HT29 colon; SNB-75 CNS; SNB-19 CNS; U251 CNS; PC-3 prostate; SK-MEL-5 melanoma; UACC-62 melanoma; LOX IMVI melanoma; SK-MEL-28 melanoma; SK-MEL-2 melanoma; EKVX NSCLC; SN12C renal; UO-31 renal; TK-10 renal; ACHN renal; CAKI-1 renal; CCRF-CEM leukemia; MOLT-4 leukemia.
Holding throughout (assay): NCI-60 one-dose screen, 48 h (100 = growth as untreated, 0 = no growth, -100 = all killed)
Common to all, as to settings: 10 µM unless noted

Compounds without any hit were thinned out: in the full panel of roughly 83,000, 20% have a hit.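 Activity criterion: percent growth below 10, measured after cells in 96-well plates were exposed to a single compound concentration for 48 hours.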 Values without a mark were called inactive. The source made the active and inactive calls.

For `COc1cc2nc(-c3ccc(C(F)(F)F)cc3)cc(OCCN3CCCCC3)c2cc1OC`, the growth in the assay with HCT-15 colon was 43.7%; in the assay with HT29 colon it was 46.4%; with SNB-75 CNS it was 54.4%; with SNB-19 CNS it was 91.1%; with U251 CNS it was 72.3%; in the assay on PC-3 prostate, 61.3%. The growth in the assay on SK-MEL-5 melanoma is 70.4%; in the assay on UACC-62 melanoma, 89.7%; in the assay with LOX IMVI melanoma it was -15.5% (active); with SK-MEL-28 melanoma it was 70.2%; in the assay with SK-MEL-2 melanoma, 105%; with EKVX NSCLC it was 62.4%. In addition, the growth with SN12C renal is 63.6%; in the assay on UO-31 renal, 54.3%; with TK-10 renal it was 93.9%; in the assay with ACHN renal it was 81.4%; with CAKI-1 renal, 45.2%; with CCRF-CEM leukemia, 78.8%. Also, the growth in the assay on MOLT-4 leukemia is 65.3%.
With `CCCCCN1C=C/C(=C\C(=O)n2ccc3ccccc32)c2ccccc21`, the growth with HCT-15 colon is 98.4%; with HT29 colon it was 80.6%; in the assay on SNB-75 CNS, 90.9%; in the assay on SNB-19 CNS, 106%; with U251 CNS it was 91.1%; in the assay with PC-3 prostate, 85.3%. In addition, the growth in the assay with SK-MEL-5 melanoma is 97.3%; in the assay with UACC-62 melanoma, 67%; in the assay on LOX IMVI melanoma, 92%; in the assay on SK-MEL-28 melanoma, 104%; in the assay on SK-MEL-2 melanoma it was 96.9%; with EKVX NSCLC, 69.3%. Besides, the growth with SN12C renal is 89.9%; with UO-31 renal it was 49.4%; in the assay with TK-10 renal, 110%; with ACHN renal, 93.5%; with CAKI-1 renal, 70.6%; in the assay with CCRF-CEM leukemia, 94.6%. In addition, the growth in the assay on MOLT-4 leukemia was 90%.
On to `O=C1Nc2cc(-c3ccc(NC(=O)c4ccccc4)cc3)ccc2/C1=C/c1ccc[nH]1`, for which the growth is 87.9% with HCT-15 colon; 109% with HT29 colon; 99% in the assay on SNB-75 CNS; 98.8% with SNB-19 CNS; 90.2% in the assay on U251 CNS; 101% with PC-3 prostate. Besides, the growth is 103% in the assay with SK-MEL-5 melanoma; 98.4% with UACC-62 melanoma; 96.2% in the assay with LOX IMVI melanoma; 119% in the assay with SK-MEL-28 melanoma; 102% in the assay with SK-MEL-2 melanoma; 51.1% in the assay on EKVX NSCLC. In addition, the growth with SN12C renal is 101%; in the assay on UO-31 renal, 71.6%; in the assay on TK-10 renal, 113%; in the assay with ACHN renal it was 95.8%; in the assay with CAKI-1 renal, 100%; with CCRF-CEM leukemia it was 92.4%. In the assay on MOLT-4 leukemia, the growth is 92.8%.
Turning to `CCCCCC(=O)Oc1ccc(/C(=C(\C)c2ccccc2)c2ccc(OCCN3CCCCC3)cc2)cc1`, the growth in the assay with HCT-15 colon was 58.5%; in the assay with HT29 colon, 8.87% (active); in the assay on SNB-75 CNS it was 92%; in the assay on SNB-19 CNS, 89.6%; with U251 CNS, 71.7%; in the assay with PC-3 prostate it was 72.2%. For the same compound, the growth in the assay with SK-MEL-5 melanoma was 83.9%; in the assay on UACC-62 melanoma, 91%; with LOX IMVI melanoma, 84%; in the assay with SK-MEL-28 melanoma it was 71.4%; in the assay on SK-MEL-2 melanoma it was 81.3%; with EKVX NSCLC, 93.7%. Moreover, the growth in the assay with SN12C renal is 79.5%; in the assay with UO-31 renal, 59.8%; with TK-10 renal it was 85.1%; with ACHN renal it was 96.2%; with CAKI-1 renal it was 88.6%; with CCRF-CEM leukemia, 85.1%. Besides, in the assay on MOLT-4 leukemia, the growth is 63.7%.
In the case of `COc1cc(F)c(/C=C/c2cc(/C=C/c3cc(OC)c(OC)cc3F)on2)cc1OC`, the growth in the assay on HCT-15 colon was 82.1%; in the assay on HT29 colon it was 77.9%; with SNB-75 CNS it was 98.2%; in the assay with SNB-19 CNS it was 76.8%; in the assay with U251 CNS, 83.1%; with PC-3 prostate, 74%. For the same compound, the growth was 91.9% with SK-MEL-5 melanoma; 66.1% in the assay on UACC-62 melanoma; 81.9% in the assay on LOX IMVI melanoma; 82.7% with SK-MEL-28 melanoma; 76.3% in the assay with SK-MEL-2 melanoma; 102% in the assay with EKVX NSCLC. Also, the growth in the assay with SN12C renal was 91.6%; in the assay with UO-31 renal, 91.2%; in the assay with TK-10 renal, 100%; in the assay on ACHN renal, 80%; in the assay with CAKI-1 renal, 90.1%; with CCRF-CEM leukemia it was 91.9%. The growth with MOLT-4 leukemia was 91.1%.
On to `COc1ccc(CNCCN2C(=O)c3ccc4c5c(ccc(c35)C2=O)C(=O)N(CCNCc2ccc(OC)c(OC)c2OC)C4=O)c(OC)c1OC`, for which the growth is -51.2% (active) with HCT-15 colon; -45.7% (active) in the assay on HT29 colon; -12.6% (active) with SNB-75 CNS; -13.6% (active) in the assay on SNB-19 CNS; -46.1% (active) with U251 CNS; 0.0353% (active) with PC-3 prostate. Further, the growth in the assay with SK-MEL-5 melanoma was -93.9% (active); in the assay with UACC-62 melanoma, -72.2% (active); in the assay on LOX IMVI melanoma, -27.9% (active); in the assay with SK-MEL-28 melanoma, -7.81% (active); in the assay with SK-MEL-2 melanoma it was -62.9% (active); in the assay with EKVX NSCLC, -28.3% (active). Besides, the growth is -77.3% (active) in the assay on SN12C renal; -19.6% (active) in the assay with UO-31 renal; 30.3% in the assay on TK-10 renal; -51.1% (active) with ACHN renal; -12.3% (active) with CAKI-1 renal; -14.8% (active) in the assay on CCRF-CEM leukemia. In the assay on MOLT-4 leukemia, the growth is -35.2% (active).
On to `CCCCCCCCOc1ccc(/C=N/Nc2cc(C)nc3ccc(Br)cc23)cc1`, for which the growth was 21% with HCT-15 colon; 11.9% with HT29 colon; 20% in the assay with SNB-75 CNS; 76.1% with SNB-19 CNS; 16.5% in the assay on U251 CNS; 60.8% with PC-3 prostate. The growth was 76.9% in the assay on SK-MEL-5 melanoma; 92.7% in the assay on UACC-62 melanoma; 22.4% in the assay on LOX IMVI melanoma; 80.9% in the assay on SK-MEL-28 melanoma; 96.2% in the assay on SK-MEL-2 melanoma; 85% with EKVX NSCLC. The growth in the assay with SN12C renal is 68.2%; with UO-31 renal it was 64.7%; with TK-10 renal, 90.3%; in the assay on ACHN renal, 52.1%; with CAKI-1 renal, 84.1%; in the assay with CCRF-CEM leukemia, 7.66% (active). In the assay with MOLT-4 leukemia, the growth was 58%.
